Data on nine compounds can be found in PubChem BioAssay (NCI).

Experiment [1] can be described thus: NCI Yeast Anticancer Drug Screen. Data for the rad50 strain (AID 155).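 Note: 0% = growth of vehicle-only cultures of the same strain.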 As to conditions: S. cerevisiae rad50 strain growth inhibition, stronger effect = higher value. The method, boiled down:
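Yeast carrying a defined DNA repair defect were exposed to test compounds, and growth was compared with vehicle-treated controls to give percent inhibition.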

Experiment [2] can be described thus: NCI Yeast Anticancer Drug Screen. Data for the mec2-1 strain (AID 157). As to conditions: S. cerevisiae mec2-1 strain, stronger effect = higher value. In a few lines: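 Using mec2-1 yeast: add compound, measure growth, express inhibition versus vehicle-treated cultures.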
Experiment [3] in a line: NCI Yeast Anticancer Drug Screen. Data for the sgs1 mgt1 strain (AID 161).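 Note: 0% = growth of cultures given vehicle only.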 Particulars: S. cerevisiae sgs1 mgt1 strain, stronger effect = higher value. In a few lines:
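Percent growth inhibition was derived by comparing compound-exposed mutant yeast with vehicle-exposed cultures. The strain carries alterations in DNA damage repair.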

Experiment [4] can be described thus: NCI Yeast Anticancer Drug Screen. Data for the cln2 rad14 strain (AID 165).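 Note: 0% = growth equal to vehicle treated cultures.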 As to conditions: S. cerevisiae cln2 rad14 strain, stronger effect = higher value. In a few lines: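 Yeast strain cln2 rad14, bearing defects in cell cycle control and DNA repair, serves as the test system; values reflect growth inhibition compared with vehicle.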
A short description of experiment [5]: NCI Yeast Anticancer Drug Screen. Data for the bub3 strain (AID 167). As to conditions: S. cerevisiae bub3 mutant strain, stronger effect = higher value. In a few lines: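 Compounds were applied to a genetically altered yeast strain carrying a cell-cycle control defect. Growth inhibition was scored against vehicle-treated controls.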
Experiment [6] can be described thus: NCI Yeast Anticancer Drug Screen. Data for the mlh1 rad18 strain (AID 175). Particulars: S. cerevisiae mlh1 rad18 strain growth inhibition, stronger effect = higher value. The method, boiled down:
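Steps: expose repair-defective yeast to compound; measure growth; express inhibition against vehicle-treated controls.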

Setting [7] is: at 5.0 µM (retest, dose inferred, filed as 0.5).
The mark [8] stands for this setting: at 50.0 µM (retest, dose inferred, filed as 5.0).

Each structure is given as a SMILES string. Compounds without any hit were thinned out: in the full panel of roughly 79,000, 15% have a hit. Unmarked numbers belong to inactive results. Active and inactive are the calls of the source. Cut-off read from the data, not from the text of the source: active = growth inhibition above about 70%; inactive = the rest.

For the compound `Cc1ccc2c(n1)C(=O)C=CC2=O`, the growth inhibition in experiment [1] (setting [7]) is 25%; in experiment [1] (setting [8]) it was 94% (active); in experiment [1] (at 50.0 µM), 80.1% (active); in experiment [2] (setting [7]), 5%; in experiment [2] (setting [8]), 94% (active); in experiment [2] (at 50.0 µM), 89.5% (active). Besides, the growth inhibition in experiment [3] (setting [7]) was 22%; in experiment [3] (setting [8]) it was 90% (active); in experiment [3] (at 50.0 µM), 80.8% (active); in experiment [4] (setting [7]), 22%; in experiment [4] (setting [8]), 77% (active); in experiment [4] (at 50.0 µM) it was 22.9%. Moreover, the growth inhibition in experiment [5] (setting [7]) is 20%; in experiment [5] (setting [8]), 97% (active); in experiment [5] (at 50.0 µM), 80.8% (active); in experiment [6] (setting [7]), 17%; in experiment [6] (setting [8]) it was 93% (active); in experiment [6] (at 50.0 µM) it was 36.2%.
As for `CC[Si](CC)(CC)c1ccc(CCNCCS)s1`, the growth inhibition in experiment [1] (setting [7]) was -1%; in experiment [1] (setting [8]), 96% (active); in experiment [1] (at 50.0 µM) it was 97.4% (active); in experiment [2] (setting [7]) it was 32%; in experiment [2] (setting [8]) it was 99% (active); in experiment [2] (at 50.0 µM) it was 98.7% (active). The growth inhibition was 52% in experiment [3] (setting [7]); 98% (active) in experiment [3] (setting [8]); 98.2% (active) in experiment [3] (at 50.0 µM); 8% in experiment [4] (setting [7]); 97% (active) in experiment [4] (setting [8]); 98% (active) in experiment [4] (at 50.0 µM). In addition, the growth inhibition is 19% in experiment [5] (setting [7]); 99% (active) in experiment [5] (setting [8]); 98.4% (active) in experiment [5] (at 50.0 µM); 49% in experiment [6] (setting [7]); 97% (active) in experiment [6] (setting [8]); 98.3% (active) in experiment [6] (at 50.0 µM).
For the compound `CC(C)(C)c1ccc(O)c(CN(Cc2c(O)ccc3ccccc23)C2CCCCC2)c1`, the growth inhibition in experiment [1] (setting [7]) was 22%; in experiment [1] (setting [8]), 99% (active); in experiment [1] (at 50.0 µM), 98% (active); in experiment [2] (setting [7]) it was 17%; in experiment [2] (setting [8]), 98% (active); in experiment [2] (at 50.0 µM), 98.2% (active). Moreover, the growth inhibition was 13% in experiment [3] (setting [7]); 99% (active) in experiment [3] (setting [8]); 98% (active) in experiment [3] (at 50.0 µM); -12% in experiment [4] (setting [7]); 97% (active) in experiment [4] (setting [8]); 97.7% (active) in experiment [4] (at 50.0 µM). Besides, the growth inhibition was -3% in experiment [5] (setting [7]); 99% (active) in experiment [5] (setting [8]); 97.4% (active) in experiment [5] (at 50.0 µM); 10% in experiment [6] (setting [7]); 99% (active) in experiment [6] (setting [8]); 98.1% (active) in experiment [6] (at 50.0 µM).
`COC(=O)Oc1nn(C(=O)OC)c(=O)c2ccccc12`: the growth inhibition in experiment [1] (setting [7]) was -18%; in experiment [1] (setting [8]) it was 87% (active); in experiment [1] (at 50.0 µM), 90.9% (active); in experiment [2] (setting [7]), -3%; in experiment [2] (setting [8]), 45%; in experiment [2] (at 50.0 µM) it was 24.2%. In addition, the growth inhibition was -17% in experiment [3] (setting [7]); 43% in experiment [3] (setting [8]); 44.4% in experiment [3] (at 50.0 µM); 7% in experiment [4] (setting [7]); 66% in experiment [4] (setting [8]); 99.6% (active) in experiment [4] (at 50.0 µM). Moreover, the growth inhibition is 5% in experiment [5] (setting [7]); 58% in experiment [5] (setting [8]); 99.5% (active) in experiment [5] (at 50.0 µM); -12% in experiment [6] (setting [7]); 54% in experiment [6] (setting [8]); 86.5% (active) in experiment [6] (at 50.0 µM).
Turning to `O=C1C=C(c2ccccc2)O/C1=C/C(=O)c1ccc(Cl)cc1`, the growth inhibition in experiment [1] (setting [7]) was 32%; in experiment [1] (setting [8]), 32%; in experiment [1] (at 50.0 µM), 53.3%; in experiment [2] (setting [7]), 32%; in experiment [2] (setting [8]), 32%; in experiment [2] (at 50.0 µM) it was 65.2%. For the same compound, the growth inhibition in experiment [3] (setting [7]) is 40%; in experiment [3] (setting [8]) it was 40%; in experiment [3] (at 50.0 µM), 79% (active); in experiment [4] (setting [7]) it was 11%; in experiment [4] (setting [8]), 11%; in experiment [4] (at 50.0 µM), 39.6%. In addition, the growth inhibition in experiment [5] (setting [7]) is 16%; in experiment [5] (setting [8]), 16%; in experiment [5] (at 50.0 µM), 65%; in experiment [6] (setting [7]), 32%; in experiment [6] (setting [8]), 32%; in experiment [6] (at 50.0 µM), 52.9%.
With `Cc1ccccc1NC(=O)c1cc2cc(N=Nc3ccccc3C(=O)O)ccc2oc1=O`, the growth inhibition in experiment [1] (setting [7]) was 7%; in experiment [1] (setting [8]), 81% (active); in experiment [1] (at 50.0 µM), 91.4% (active); in experiment [2] (setting [7]) it was -10%; in experiment [2] (setting [8]), 65%; in experiment [2] (at 50.0 µM), 83.5% (active). In addition, the growth inhibition in experiment [3] (setting [7]) is 15%; in experiment [3] (setting [8]) it was 90% (active); in experiment [3] (at 50.0 µM), 96.5% (active); in experiment [4] (setting [7]) it was 9%; in experiment [4] (setting [8]) it was 46%; in experiment [4] (at 50.0 µM) it was 90.3% (active). For the same compound, the growth inhibition in experiment [5] (setting [7]) was 7%; in experiment [5] (setting [8]), 78% (active); in experiment [5] (at 50.0 µM), 82.7% (active); in experiment [6] (setting [7]), 8%; in experiment [6] (setting [8]) it was 49%; in experiment [6] (at 50.0 µM) it was 96.5% (active).
On to `O=C(CSc1nnc(Cc2ccccc2)o1)Nc1ccc(Cl)cc1[N+](=O)[O-]`, for which the growth inhibition in experiment [1] (setting [7]) was 1%; in experiment [1] (setting [8]), 56%; in experiment [1] (at 50.0 µM), 83% (active); in experiment [2] (setting [7]), -13%; in experiment [2] (setting [8]), 57%; in experiment [2] (at 50.0 µM), 50.3%. Further, the growth inhibition in experiment [3] (setting [7]) was 4%; in experiment [3] (setting [8]), 49%; in experiment [3] (at 50.0 µM), 76.5% (active); in experiment [4] (setting [7]), 10%; in experiment [4] (setting [8]), 51%; in experiment [4] (at 50.0 µM), 21.8%. Moreover, the growth inhibition in experiment [5] (setting [7]) was -10%; in experiment [5] (setting [8]) it was 64%; in experiment [5] (at 50.0 µM) it was 15.1%; in experiment [6] (setting [7]) it was 4%; in experiment [6] (setting [8]), 53%; in experiment [6] (at 50.0 µM), 83.8% (active).
Regarding `CCC(=NCCCCCCN=C(CC)c1cc(C)cc([N+](=O)[O-])c1O)c1cc(C)cc([N+](=O)[O-])c1O.[Fe]`, the growth inhibition in experiment [1] (setting [7]) was 10%; in experiment [1] (setting [8]), 46%; in experiment [1] (at 50.0 µM), 80.9% (active); in experiment [2] (setting [7]) it was -10%; in experiment [2] (setting [8]), 79% (active); in experiment [2] (at 50.0 µM), 72.3% (active). Further, the growth inhibition in experiment [3] (setting [7]) is 11%; in experiment [3] (setting [8]) it was 35%; in experiment [3] (at 50.0 µM) it was 72.2% (active); in experiment [4] (setting [7]), -7%; in experiment [4] (setting [8]), 49%; in experiment [4] (at 50.0 µM), 70.5% (active). For the same compound, the growth inhibition in experiment [5] (setting [7]) was -1%; in experiment [5] (setting [8]), 70% (active); in experiment [5] (at 50.0 µM), 71.7% (active); in experiment [6] (setting [7]) it was 11%; in experiment [6] (setting [8]) it was 63%; in experiment [6] (at 50.0 µM), 80.8% (active).
Regarding `COc1ccc(OP2(Oc3ccc(OC)cc3)=NP(Oc3ccc(OC)cc3)(Oc3ccc(OC)cc3)=NP(Oc3ccc(OC)cc3)(Oc3ccc(OC)cc3)=NP(Oc3ccc(OC)cc3)(Oc3ccc(OC)cc3)=N2)cc1`, the growth inhibition is 41% in experiment [1] (setting [7]); 2% in experiment [1] (setting [8]); 61.3% in experiment [1] (at 50.0 µM); 7% in experiment [2] (setting [7]); -9% in experiment [2] (setting [8]); 65.8% in experiment [2] (at 50.0 µM). Besides, the growth inhibition in experiment [3] (setting [7]) is 71% (active); in experiment [3] (setting [8]), 28%; in experiment [3] (at 50.0 µM), 67.3%; in experiment [4] (setting [7]), 0%; in experiment [4] (setting [8]), -13%; in experiment [4] (at 50.0 µM), 24.1%. Also, the growth inhibition in experiment [5] (setting [7]) is 20%; in experiment [5] (setting [8]) it was 35%; in experiment [5] (at 50.0 µM) it was 54.5%; in experiment [6] (setting [7]), 17%; in experiment [6] (setting [8]), -2%; in experiment [6] (at 50.0 µM), 78.8% (active).
